NPR1 antag: blocks ANP-stimulated signaling of human Npr1 receptor; P16066; HEK293 hNpr1 GloSensor cGMP, ANP-stimulated luminescence; Potency, µM (highest dose often 46.3 µM), for inactives: top-dose activity change, negative = inhibition, actives largely listed as inhibitors; 76,000 tested, 1.6% active; calls by dose curve; further: nearly all actives have a fitted effect of over 60% in size
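Compound pre-incubated 30 min at room temperature on GloSensor-loaded HEK293 cells stably carrying hNpr1 and the pGS-40F cGMP biosensor. Stimulation uses hNppA at 0.1 nM final; luminescence is taken at baseline and 20 min post-agonist.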
NIH3T3 tox: kills NIH 3T3 cells; NIH 3T3 viability, CellTiter-Glo ATP luminescence, 48-72 h; Potency, µM (series often up to 96.7 µM), inactives show at the top dose activity change, negative = cytotoxicity, actives largely listed as inhibitors; 94,000 tested, 4.3% active; further: nearly all actives have a fitted effect of over 55% in size
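ATP-dependent luminescence (CellTiter-Glo) served as the viability signal for NIH 3T3 cells treated with compound for 48 or 72 hr at 37 °C.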
GPT2 inh: GPT2 alanine aminotransferase inhibition | Recombinant GPT2, coupled pyruvate oxidase/HRP Amplex Red fluorescence | Q8TD30 | 100,000 tested, 0.25% active | Potency, µM (titrated, usually from 57.7 µM), for inactives: at the top dose activity change, negative = inhibition, hits mostly inhibitors; further: nearly all actives have a fitted effect of over 60% in size
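Recombinant GPT2 (10ng/uL) with 250uM a-KG and 2mM L-alanine, 30 min at room temperature, in HEPES pH 7.5 buffer. Pyruvate detected by pyruvate oxidase/HRP/Amplex Red fluorescence after 30 min in the dark; AOA (50uM) as positive control.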
FLuc inh: Photinus pyralis luciferase inhibition; AID 1347043; 76,000 tested, 2.5% active; purified P. pyralis luciferase, luminescence, biochemical; Potency, µM (doses to about 115 µM), usual class: inhibitors; further: nearly all actives have a fitted effect of over 65% in size
Target sequence (P08659 whole entry, looked up): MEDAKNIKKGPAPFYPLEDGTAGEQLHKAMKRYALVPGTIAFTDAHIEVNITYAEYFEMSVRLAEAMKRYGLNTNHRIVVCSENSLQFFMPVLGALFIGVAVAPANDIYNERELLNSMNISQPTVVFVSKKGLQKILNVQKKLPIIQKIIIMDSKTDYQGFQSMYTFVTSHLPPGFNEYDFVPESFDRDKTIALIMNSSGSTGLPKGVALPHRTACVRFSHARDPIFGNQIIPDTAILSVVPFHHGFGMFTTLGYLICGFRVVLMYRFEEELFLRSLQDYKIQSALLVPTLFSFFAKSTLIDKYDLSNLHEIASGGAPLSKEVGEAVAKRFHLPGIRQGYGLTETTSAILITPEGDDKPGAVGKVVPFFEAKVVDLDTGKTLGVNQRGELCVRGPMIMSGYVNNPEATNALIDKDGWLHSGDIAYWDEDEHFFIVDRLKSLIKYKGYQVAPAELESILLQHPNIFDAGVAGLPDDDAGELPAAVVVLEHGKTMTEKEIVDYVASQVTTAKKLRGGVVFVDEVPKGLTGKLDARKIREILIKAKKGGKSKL
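Cell-free enzyme assay, 10nM P. pyralis luciferase, luciferin and ATP each at 10uM. Inhibition profiled over a 6-point titration, read as luminescence.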
HEK cytotox: HEK 293 cell cytotoxicity; AID 1345083; Potency, µM (doses to about 115 µM), for inactives: at the highest dose activity change, negative = cytotoxicity, usual class: inhibitors; 94,000 tested, 6.6% active; HEK 293 viability, ATP luminescence (CellTiter-Glo), 48-72 h; further: nearly all actives have a fitted effect of over 60% in size
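HEK 293 cells at 250 cells/well were exposed to compounds by pintool transfer for 48 or 72 hr at 37 degree Celsius, 5% CO2. Viability was read as ATP-coupled luminescence with CellTiter-Glo after 10 min at room temperature.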
An asterisk follows results filed as active; i = inactive; ? = inconclusive; . = not tested or not shown; [ ] = another dose, or the depositor's remark. Compounds with a hit are over-represented: about 10% of the library has one in this group of screens. Unless noted, the call rests on the fitted dose curve; in most records, active means well fitted curve in the direction sought with a large enough effect; inconclusive means small, poorly fitted or top-dose-only effect, or another doubt; inactive means no such curve, though single readings can be large; an effect the other way counts as inactive or inconclusive. On the % scale 0 is the no-effect control and ±100 the full control effect; potency means the concentration at half of the fitted maximal effect.

SMILES | NPR1 antag | NIH3T3 tox | GPT2 inh | FLuc inh | HEK cytotox
COc1ccccc1Nc1ccnc(N2CCCC(C(=O)NC3CCC3)C2)n1 (configuration not stated) | . | ? | i | . | ?
CCN1c2cc(C(=O)Nc3cccc(C(=O)OC)c3)ccc2C(=O)N2CCCCCC21 (configuration not stated) | -26% | 18µM* | i | i | ?
COc1ccc(Nc2ccnc(N3CCC(NC(=O)c4cccc(OC)c4)CC3)n2)cc1 | . | ? | i | . | 35µM*
N#CC1CCN(C(=O)c2nc(-c3cc(Cl)cc(Cl)c3)c3ccccn23)CC1 | -4% | ? | i | i | 25µM*
COc1ccc(C(=O)Nc2ccc([C@@H](O)[C@H]3COCC(=O)N3CC3CCCCC3)cc2)cc1 | -19% | ? | 1% | i | 35µM*
CNC(=O)CCn1ncc2cc(OCc3ccccc3-c3ccc(F)cc3)ccc21 | -10%[70.6 µM] | ? | 4%[88.5 µM] | ? | 71µM*
COc1ccc(NC(=O)c2ccc3oc(-c4cccnc4OC)nc3c2)cc1 | . | -22%[138 µM] | i | . | ?
Cc1nc(-c2ccc(F)cc2)n(CC(=O)Nc2cccc(C(F)(F)F)c2)c(=O)c1CCO | ? | 22µM* | -8% | i | 20µM*
CC(=O)N1CCCC1C(=O)N1CCCC1c1nc2ccncc2[nH]1 (configuration not stated) | . | -14%[138 µM] | -5%[88.5 µM] | . | -5%[172 µM]
C=CCN1Cc2cc(F)ccc2N(CC(O)COc2ccccc2)CCC1=O (configuration not stated) | . | ? | . | . | 45µM*
CCOCCOC1CCN(C(=O)c2ccccc2OC)CC1 | 1% | -9% | i | i | 0%
COc1ccc(-c2cc(N3CCC(NC(=O)Cc4cccc(OC)c4)CC3)n[nH]2)cc1 | -7% | ? | -6% | i | ?
O=C(Nc1ccc(Oc2ccccc2)cc1)N[C@H]1CO[C@H]2[C@@H]1OC[C@@H]2n1nnnc1Oc1ccc(-n2cncn2)cc1 | -25% | ? | 0% | i | 25µM*
CC(C)c1ccc(CC(=O)N2CCCc3ncc(C(=O)N(C)Cc4ccccc4)cc32)cc1 | -20% | ? | -28% | i | ?
Cc1cccc(NC(=O)c2cc(-c3ccc[nH]3)n[nH]2)c1 | -18% | -19% | 4% | 2µM* | -2%
CCN1C(=O)C2CC3(CCN(C(=O)CCc4c[nH]c5ccccc45)CC3)CN2C1=O (configuration not stated) | -3% | -25% | i | i | -19%
COC1CCC(C(=O)N2CC(CNc3ccccc3)C3(C2)CN(c2ccccc2)C3)CC1 (configuration not stated) | -5%[70.6 µM] | 45µM* | 2%[88.5 µM] | i | 63µM*
CC(=O)NC1CCN(c2nccc(Nc3ccc(C)cc3)n2)CC1 | . | ? | i | . | ?
O=C1COc2ccc(-c3ccncc3)nc2CN1Cc1ccccc1 | -17%[70.6 µM] | ? | i | i | ?
COc1ccc(-c2cc3c(=O)n(CCNC(=O)c4cc(Cl)ccc4F)ccn3n2)cc1 | -20% | -19% | -12% | ? | 79µM*
CCC1Oc2ccc(NC(=O)c3ccc(C#N)cc3)cc2CN(Cc2ccccc2F)C1=O (configuration not stated) | -20% | ? | i | i | 45µM*
O=C(Cc1ccccc1Cl)NC1CCN(c2cc(-c3cccs3)[nH]n2)C1 (configuration not stated) | -5% | 20µM* | ? | i | ?
Cc1cccc(-c2cccc(CN3CCC(NC(=O)NC4CCCC4)CC3)c2)c1 | . | ? | 3% | . | -21%
CC(C)c1ccc(CC(=O)N2CCCc3ncc(C(=O)NCCN(C)C)cc32)cc1 | 5%[70.6 µM] | 100µM* | i | i | ?
Cc1sc2ccn(CC(C)C)c(=O)c2c1C(=O)N1CCC(C)CC1 | 8% | -1% | i | i | 45µM*
SMILES | NPR1 antag | NIH3T3 tox | GPT2 inh | FLuc inh | HEK cytotox
Cn1ncc2c(C(=O)NCc3cccs3)cc(-c3ccc(C(F)(F)F)cc3)nc21 | . | ? | . | . | 35µM*
COC(=O)CN1CCOC(c2ccc3cc(OC)ccc3c2)C1 (configuration not stated) | 0% | ? | -9% | i | ?
CSCC(=O)N[C@H]1CCN2C(=O)N(c3cccc(C(C)=O)c3)C(=O)[C@@H]2C1 | 6%[70.6 µM] | 2%[174 µM] | 1%[88.5 µM] | i | 0%[172 µM]
CCC1Oc2ccc(NC(=O)c3ccc(OC)c(OC)c3)cc2CN(Cc2ccc(Cl)cc2)C1=O (configuration not stated) | -7% | -24% | 4% | i | ?
CN1C(=O)C2(CCN(C(=O)c3ccccc3F)C2)c2ccccc21 (configuration not stated) | 3%[70.6 µM] | -17%[138 µM] | i | i | ?
O=C(O)COc1ccc(-c2nccc3c2C(=O)N(Cc2cccc(C(F)(F)F)c2)CC(COc2ccc4cnccc4c2)O3)cc1 (configuration not stated) | 2% | ? | -8% | i | i
CC(C)CCN(C)Cc1cccc(C(F)(F)F)c1 | . | -13%[138 µM] | i | . | 4%[172 µM]
COc1ccc(NC(=O)Nc2ccc(C)n(CC(=O)Nc3ccc(C)c(C)c3)c2=O)cc1 | -15% | -28% | -9% | 0.71µM* | ?
CCN(Cc1noc(C)n1)C(=O)c1coc(COc2ccc3c(c2)OCO3)n1 | 4% | -23% | ? | i | -28%
CNC(=O)C1CCCN1Cc1cccc(-c2cccc(OC)c2)c1 (configuration not stated) | . | ? | -8% | . | ?
COc1ccc(CC2CCN(C(=O)c3c(C)noc3-c3ccc4c(c3)OCO4)CC2)cc1 | ? | 25µM* | 2% | i | 35µM*
COc1ccc(Cn2c(=O)c(C(=O)NCc3ccc(Cl)cc3)nc3cccnc32)cc1 | . | ? | 3% | . | ?
CCCN1CCN(C(=O)Cn2c(C)ccc(NC(=O)Nc3ccccc3)c2=O)CC1 | 8% | i | i | 35µM* | -3%
CC(=O)N1CCN(C(=O)C2CCN(c3nccc(Nc4ccc(C)cc4)n3)CC2)CC1 | . | -21% | i | . | -15%
O=C(CN1CCCc2nc(-c3ccccc3)ncc2C1=O)N1CCOCC1 | . | -33% | i | . | ?
O=c1ncn(CC2CC2)c2ccc(-c3ccc(F)cc3F)nc12 | 0%[70.6 µM] | 100µM* | -9%[88.5 µM] | i | -42%[172 µM]
O=C(c1ccsc1)N1CCC(Oc2cccc(F)c2)C1 (configuration not stated) | 0% | -16% | i | i | ?
O=C(Nc1ccc(C(F)(F)F)cc1)N1CCCC(Cn2c(C3CC3)nc3cccnc32)C1 (configuration not stated) | -19% | 32µM* | i | i | 40µM*
